We go through one molecule from PubChem BioAssay AID489017 (The Scripps Research Institute Molecular Screening Center, 2010).

In general, inhibition refers to the drop in the measured response relative to a control, in per cent.

The assay has as its system Phorbol Ester. As to the kind of experiment: off-target binding and CYP450 inhibition panel, profiling panel, selectivity assay for S1P4 antagonist project, biochemical, Ricerca HitProfilingScreen (AID 489017). Particulars: Ricerca receptor/enzyme binding panel plus CYP450, at 10 µM, hits give high values.

SMILES strings stand for the structures. A number with no mark means an inactive call. How the calls were made is not given here.

In the case of `CCc1cccc(CC)c1NC(=O)c1ccc(-c2cc(Cl)ccc2Cl)o1`, the inhibition was -12%.
